Assay [1] is described as follows: antimalarial activity against Dd2 strain (AID 2302;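 active = growth inhibition above 50% at the single 2 µM test dose, taken to imply half-maximal potency below 2 µM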;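 also: 0% = DMSO untreated growth and 100% = chloroquine plus artemisinin killed control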). Conditions: P. falciparum Dd2 in RBCs, LDH growth readout, 72 h; at 2 µM; active compounds read high.
Assay [2] in a line: human hepatoma cell viability loss – ATP luminescence, cytotoxicity control for P. falciparum antimalarial project, primary screen (AID 2303;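 active = inhibition above 50%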;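 also: 0% = DMSO wells and 100% = digitonin-killed cells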). Conditions: HepG2 viability, 24-48 h, at 10 µM, active compounds read high.
Assay [3] addresses L-lactate dehydrogenase (Plasmodium falciparum (isolate CDC / Honduras)) (UniProt Q27743). The assay is described as follows: PfLDH activity inhibition – cell lysate, 3D7 strain, counter-screen for P. falciparum growth inhibition project (AID 2304).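 Also: 0% = vehicle and 100% = reference inhibitor.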 Conditions: P. falciparum 3D7 crude extract, LDH APAD/NBT absorbance; at 2 µM; active compounds read high.
A short description of assay [4]: inhibition of 3D7 malaria parasite growth – strain 3D7 (AID 2306).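 Also: 0% = DMSO wells and 100% = chloroquine plus artemisinin control wells.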 The conditions noted are these: P. falciparum 3D7 erythrocytic growth, LDH absorbance, 72 h; at 2 µM; active compounds read high.
Assay [5] has as its target Calcium-dependent protein kinase 1 (Plasmodium falciparum (isolate 3D7)) (UniProt P62344). The assay is described as follows: PfCDPK1 kinase inhibitors, biochemical, TCAMS library (AID 1159585; cut-off not given, nearly all actives have IC50 up to about 0.98 µM;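 also: inhibitors leave more ATP so luminescence rises with inhibition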). Conditions: recombinant PfCDPK1, Kinase-Glo ATP depletion luminescence.
In assay [6] the target is Plasmodium falciparum protein kinase 6 (PK6, PF3D7_1337100) (UniProt Q8IDW1). Description: PfPK6 kinase inhibitors, biochemical, TCAMS library (AID 1159586). The conditions noted are these: recombinant PfPK6, Kinase-Glo ATP depletion luminescence. (Kinase-Glo measures the ATP left after a reaction by luminescence.)
In assay [7] the target is Protein kinase 7 (PK7), Plasmodium falciparum 3D7 (PF3D7_0213400) (UniProt Q7YTF7). Description: inhibition of Plasmodium PK7 catalytic activity – biochemical, TCAMS antimalarial set, Kinase-Glo luminescence (AID 1159587). The conditions noted are these: recombinant PfPK7, Kinase-Glo ATP depletion luminescence.
Assay [8] concerns the target Calcium-dependent protein kinase 4 (Plasmodium falciparum (isolate 3D7)) (UniProt Q8IBS5). The assay is described as follows: PfCDPK4 kinase inhibitors, biochemical, TCAMS library (AID 1159588; cut-off not given, nearly all actives have IC50 up to about 0.91 µM). The conditions noted are these: recombinant PfCDPK4, Kinase-Glo ATP depletion luminescence.

Each structure is given as a SMILES string. Values without a mark were called inactive. For some assays here: Entries with a potency or affinity are not part of this list. Calls of active or inactive are those of the source. Unless noted, no rule for the calls is given here.

Protein kinase 7 (PK7), Plasmodium falciparum 3D7 (PF3D7_0213400), sequence (Q7YTF7 1-343): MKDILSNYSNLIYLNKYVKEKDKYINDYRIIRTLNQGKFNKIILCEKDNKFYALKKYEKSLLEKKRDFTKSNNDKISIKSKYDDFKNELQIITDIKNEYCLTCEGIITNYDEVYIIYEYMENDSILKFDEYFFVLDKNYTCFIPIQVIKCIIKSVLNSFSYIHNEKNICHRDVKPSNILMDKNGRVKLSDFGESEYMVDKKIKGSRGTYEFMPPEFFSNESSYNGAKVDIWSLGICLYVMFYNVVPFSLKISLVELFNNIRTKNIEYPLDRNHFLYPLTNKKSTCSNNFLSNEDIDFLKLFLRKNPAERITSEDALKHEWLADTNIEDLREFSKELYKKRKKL
L-lactate dehydrogenase (Plasmodium falciparum (isolate CDC / Honduras)), sequence (Q27743 whole entry, looked up): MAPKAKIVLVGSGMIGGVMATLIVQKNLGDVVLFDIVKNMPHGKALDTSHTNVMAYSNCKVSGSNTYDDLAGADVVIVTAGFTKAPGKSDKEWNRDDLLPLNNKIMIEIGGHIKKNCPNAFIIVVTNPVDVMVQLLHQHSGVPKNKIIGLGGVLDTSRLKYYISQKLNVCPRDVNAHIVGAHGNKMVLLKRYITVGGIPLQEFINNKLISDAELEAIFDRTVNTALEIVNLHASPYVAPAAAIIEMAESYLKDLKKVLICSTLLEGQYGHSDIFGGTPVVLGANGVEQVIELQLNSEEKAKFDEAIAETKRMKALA
Plasmodium falciparum protein kinase 6 (PK6, PF3D7_1337100), sequence (Q8IDW1 1-305): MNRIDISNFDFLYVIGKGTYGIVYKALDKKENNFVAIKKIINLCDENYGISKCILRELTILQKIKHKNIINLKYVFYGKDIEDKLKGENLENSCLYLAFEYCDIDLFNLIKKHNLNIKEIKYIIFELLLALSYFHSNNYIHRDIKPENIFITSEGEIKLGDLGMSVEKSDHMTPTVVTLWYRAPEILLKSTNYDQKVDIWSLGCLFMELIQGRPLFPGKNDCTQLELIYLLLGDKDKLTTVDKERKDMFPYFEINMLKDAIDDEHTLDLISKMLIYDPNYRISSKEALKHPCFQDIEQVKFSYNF
Calcium-dependent protein kinase 1 (Plasmodium falciparum (isolate 3D7)), sequence (P62344 whole entry, looked up): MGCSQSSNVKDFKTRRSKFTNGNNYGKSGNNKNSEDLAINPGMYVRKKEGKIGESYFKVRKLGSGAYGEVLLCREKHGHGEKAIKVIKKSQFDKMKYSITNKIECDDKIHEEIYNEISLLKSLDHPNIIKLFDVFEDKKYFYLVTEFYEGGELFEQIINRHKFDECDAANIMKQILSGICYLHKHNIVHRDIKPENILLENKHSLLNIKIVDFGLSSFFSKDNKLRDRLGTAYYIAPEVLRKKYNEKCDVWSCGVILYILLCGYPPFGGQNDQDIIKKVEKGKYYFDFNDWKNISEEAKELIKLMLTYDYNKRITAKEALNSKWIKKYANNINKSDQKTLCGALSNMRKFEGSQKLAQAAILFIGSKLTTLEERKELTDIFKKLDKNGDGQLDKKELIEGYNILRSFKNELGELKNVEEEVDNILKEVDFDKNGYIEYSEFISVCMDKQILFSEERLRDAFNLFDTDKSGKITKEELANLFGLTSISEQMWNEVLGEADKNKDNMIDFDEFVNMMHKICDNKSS
Calcium-dependent protein kinase 4 (Plasmodium falciparum (isolate 3D7)), sequence (Q8IBS5 whole entry, looked up): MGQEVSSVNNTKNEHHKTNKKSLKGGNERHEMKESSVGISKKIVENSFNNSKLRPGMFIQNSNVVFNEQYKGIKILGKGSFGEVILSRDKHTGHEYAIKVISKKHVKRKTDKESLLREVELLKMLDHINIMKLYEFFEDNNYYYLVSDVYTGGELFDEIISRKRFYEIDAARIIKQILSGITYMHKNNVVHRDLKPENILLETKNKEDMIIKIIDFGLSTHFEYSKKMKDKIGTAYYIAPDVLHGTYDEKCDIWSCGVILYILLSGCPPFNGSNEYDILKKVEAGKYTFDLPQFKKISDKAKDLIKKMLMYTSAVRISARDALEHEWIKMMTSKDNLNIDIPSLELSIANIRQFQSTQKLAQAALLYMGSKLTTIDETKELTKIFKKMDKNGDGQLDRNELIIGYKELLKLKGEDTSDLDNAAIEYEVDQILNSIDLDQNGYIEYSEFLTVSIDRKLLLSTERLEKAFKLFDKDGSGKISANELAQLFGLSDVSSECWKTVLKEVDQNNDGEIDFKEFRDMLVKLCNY

On to `CCc1ccccc1N1CCN(CCCCNC(=O)c2ccc(NC(=O)c3ccc(Cl)cc3)cc2)CC1`, for which the figures for the growth inhibition in assay [1] and in assay [4] were 4% and 96% (active), respectively. The results for the inhibition in assay [2] and in assay [3] were 21% and -4%, respectively. Moreover, the outcome in assay [5], in assay [6], in assay [7] and in assay [8] was inactive.

On to `c1cc(CN2CCC(CCN3CCCCC3)CC2)cc(-c2csc(-c3nc4ccccc4[nH]3)c2)c1`, for which the growth inhibition in assay [1] and in assay [4] was 99% (active) in each case. In addition, the inhibition in assay [2] was 89% (active); in assay [3], -3%. For the same compound, the result in assay [5], in assay [6], in assay [7] and in assay [8] was inactive.

With `CCCC(C)Nc1nc(C)cc(N[C@@H](CC(C)C)C(=O)NCCc2ccccc2)n1` (some centres not stated), the growth inhibition in assay [1] is 51% (active); in assay [4] it was 96% (active). Further, the inhibition in assay [2] was 9%; in assay [3], -2%. For the same compound, the outcome in assay [5], in assay [6], in assay [7] and in assay [8] was inactive.

Consider `Cc1ccc(-n2ncc(C(=O)Nc3cc(Cl)cc(Cl)c3)c2C2CCNCC2)cc1C`, for which the values for the growth inhibition in assay [1] and in assay [4] were 77% (active) and 100% (active), respectively. For the same compound, the inhibition is 65% (active) in assay [2] and -7% in assay [3]. For the same compound, the result in assay [5], in assay [6], in assay [7] and in assay [8] was inactive.

On to `CN1CCN(CC(=O)Nc2cccc(-c3cccc(-c4nc5ccc(C(F)(F)F)cc5[nH]4)c3)c2)CC1`, for which the growth inhibition in assay [1] was 98% (active); in assay [4], 101% (active). The inhibition in assay [2] was 26%; in assay [3] it was 4%. For the same compound, the result in assay [5], in assay [6], in assay [7] and in assay [8] was inactive.

Take `CCCCN1CCN(c2cc(NS(=O)(=O)c3cccc(C(=O)Nc4ccc(C(F)(F)F)cc4)c3)ccc2OC)CC1`: the growth inhibition in assay [1] is 7%; in assay [4], 99% (active). Also, the values for the inhibition in assay [2] and in assay [3] were 6% and 4%, respectively. In addition, the outcome in assay [5], in assay [6], in assay [7] and in assay [8] was inactive.

As to `CCN(CCCN1CCCCC1)c1cc(C)nc(Nc2cc(Cl)cc(Cl)c2)n1`, the growth inhibition in assay [1] was 99% (active); in assay [4], 100% (active). Also, the inhibition in assay [2] was 34%; in assay [3] it was -3%. In addition, the result in assay [5], in assay [6], in assay [7] and in assay [8] was inactive.

In the case of `COc1cc(C(=O)N2CCN(C(C)C)CC2)ccc1CN(C)CCCN1CCN(c2cccc(Cl)c2Cl)CC1`, the results for the growth inhibition in assay [1] and in assay [4] were 87% (active) and 101% (active), respectively. Further, the inhibition in assay [2] is 56% (active); in assay [3] it was 0%. In addition, the result in assay [5], in assay [6], in assay [7] and in assay [8] was inactive.

As to `CC(C)COc1ccc(Cl)cc1Cc1ccc(-c2nc3ccc(Cl)cc3[nH]2)o1`, the growth inhibition was 96% (active) in assay [1] and 97% (active) in assay [4]. Besides, the figures for the inhibition in assay [2] and in assay [3] were 19% and -1%, respectively. The result in assay [5], in assay [6], in assay [7] and in assay [8] was inactive.

As for `O=C(/C=C/c1ccc(-c2nc3ccc(Cl)cc3[nH]2)cc1)NC1CCN(Cc2ccccc2)CC1`, the growth inhibition in assay [1] is 92% (active); in assay [4] it was 100% (active). Further, the results for the inhibition in assay [2] and in assay [3] were 3% and 0%, respectively. The outcome in assay [5], in assay [6], in assay [7] and in assay [8] was inactive.

`Cc1[nH]c(C)c(-c2ccc(C(=O)c3ccc(Cl)cc3)cc2)c(=O)c1Br`: the growth inhibition was 95% (active) in assay [1] and 97% (active) in assay [4]. In addition, the inhibition in assay [2] was 10%; in assay [3] it was 4%. Besides, the outcome in assay [5], in assay [6], in assay [7] and in assay [8] was inactive.

Consider `COc1cccc(CN(C(=O)Nc2ccccc2F)[C@H]2C[C@H]3C(=O)Nc4cc(F)ccc4C(=O)N3C2)c1`, for which the figures for the growth inhibition in assay [1] and in assay [4] were 75% (active) and 93% (active), respectively. Besides, the inhibition in assay [2] is -7%; in assay [3], 3%. In addition, the outcome in assay [5], in assay [6], in assay [7] and in assay [8] was inactive.

Regarding `CN(C)Cc1cccc(-c2cnc(N)c(-c3nc4ccc(S(C)(=O)=O)cc4[nH]3)c2)c1`, the growth inhibition was 61% (active) in assay [1] and 100% (active) in assay [4]. For the same compound, the inhibition in assay [2] was 27%; in assay [3] it was -2%. Also, the outcome in assay [5], in assay [6], in assay [7] and in assay [8] was inactive.

On to `CCN(CC)CCCNc1c2ccccc2nc2ccccc12`, for which the growth inhibition in assay [1] was 0%; in assay [4], 100% (active). Moreover, the results for the inhibition in assay [2] and in assay [3] were 17% and -1%, respectively. Further, the outcome in assay [5], in assay [6], in assay [7] and in assay [8] was inactive.

For `CC(Cc1ccc(NC(=O)c2ccc(CNCc3ccccc3)cc2)cc1)N(CCc1cccc(Cl)c1)C(=O)OC(C)(C)C` (configuration not stated), the growth inhibition in assay [1] was 2%; in assay [4], 95% (active). Further, the inhibition in assay [2] was 16%; in assay [3], -2%. Also, the result in assay [5], in assay [6], in assay [7] and in assay [8] was inactive.

`NC1CCN(c2cnn(Cc3cccc(NC(=O)Nc4ccc(-c5ccccc5)cc4)c3)c(=O)c2Cl)CC1`: the growth inhibition in assay [1] is 11%; in assay [4] it was 89% (active). Also, the inhibition in assay [2] is 5%; in assay [3], -3%. Moreover, the result in assay [5], in assay [6], in assay [7] and in assay [8] was inactive.

On to `CNC(=O)NC1CCN(Cc2c(-c3cccs3)nc3ccccc3c2C(=O)N[C@@H](C)C2CCCCC2)CC1`, for which the results for the growth inhibition in assay [1] and in assay [4] were 97% (active) and 99% (active), respectively. For the same compound, the inhibition is 5% in assay [2] and 1% in assay [3]. For the same compound, the outcome in assay [5], in assay [6], in assay [7] and in assay [8] was inactive.

For `COc1ccc(C2SCC(=O)N2CCc2ccc(OC)c(OC)c2)cc1` (configuration not stated), the results for the growth inhibition in assay [1] and in assay [4] were 2% and 96% (active), respectively. Also, the inhibition is 19% in assay [2] and 1% in assay [3]. Also, the outcome in assay [5], in assay [6], in assay [7] and in assay [8] was inactive.

For the compound `CCN1CCN(c2ccc(NC(=O)c3cc4c(C)nn(-c5ccccc5)c4s3)cc2C)CC1`, the growth inhibition in assay [1] is 81% (active); in assay [4], 101% (active). Besides, the results for the inhibition in assay [2] and in assay [3] were 32% and 5%, respectively. For the same compound, the outcome in assay [5], in assay [6], in assay [7] and in assay [8] was inactive.

Broadly, the inhibition is the change of the read-out against control, counted positive when it falls.

The values are drawn from PubChem BioAssay.
